Bioassay records from PubChem.
D1 PAM = human D1 dopamine receptor positive modulation. 0.036% of 360,000 active. potentiation, % at 10 µM. P21728. AID 504651. HEK293 TREx D1 cells, calcium flux, dopamine EC20 potentiation; in the data active = potentiation above about 30%; also: 0% is about no effect
TRHR enhancer = allosterically enhances the human TRH receptor. P34981. TRHR cells, fluo-8 calcium fluorescence, EC20 TRH enhancement. enhancement, % at 2 µM. 0.66% of 360,000 active. AID 493056; in the data active = enhancement above about 30%; also: 0% is about no effect
Target sequence (P34981 whole entry, looked up): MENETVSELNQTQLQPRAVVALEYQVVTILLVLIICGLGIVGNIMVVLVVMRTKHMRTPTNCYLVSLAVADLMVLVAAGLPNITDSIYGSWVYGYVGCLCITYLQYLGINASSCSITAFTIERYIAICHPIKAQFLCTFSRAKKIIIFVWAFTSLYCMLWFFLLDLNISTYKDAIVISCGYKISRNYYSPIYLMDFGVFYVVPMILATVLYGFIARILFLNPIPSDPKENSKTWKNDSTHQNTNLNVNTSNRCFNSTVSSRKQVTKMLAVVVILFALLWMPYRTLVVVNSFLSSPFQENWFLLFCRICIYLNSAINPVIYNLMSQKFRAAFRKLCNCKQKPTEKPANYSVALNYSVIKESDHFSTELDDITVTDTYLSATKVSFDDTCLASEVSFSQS
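TRHR-expressing cells loaded with fluo-8 calcium dye were read kinetically (ex 480/em 530) during compound addition, then stimulated with an EC20 of TRH (10 nM final). Enhancement of the Gq-mediated intracellular calcium response was scored.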
D1 antag = blocks dopamine activation of the human D1 receptor. activity change, negative = inhibition, % at 10 µM. HEK293 TREx D1 cells, calcium flux, dopamine EC80; hits give low values. 3.2% of 360,000 active. P21728; in the data active = activity change below about -30%; also: % is scaled to controls: 0 for no effect and ±100 for the full control effect
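Tetracycline-induced HEK293 Trex D1 cells, force-coupled to calcium, dye-loaded; compounds added and read 180 s, then EC80 dopamine added and calcium flux tracked kinetically another 180 s.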
D1 agonist = human D1 receptor agonism; P21728; HEK293 T-REx D1 cells, calcium flux, agonist mode; activation, % at 2 µM; 1% of 360,000 active; also: 0% is about no effect
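Agonism was scored from calcium flux recorded over 180 s (1 read/s) after pintool compound addition, following a 10-cycle baseline. Cells were inducible force-coupled HEK293 TREx D1, plated overnight at 30 C and loaded with no-wash calcium dye.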
TRHR ag = activates the human TRH receptor | 0.18% of 360,000 active | P34981 | activation, % at 2 µM | TRHR cells, calcium flux fluo-8, FDSS agonist mode; also: 0% is about no effect
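TRHR-expressing cells loaded with fluo-8 calcium dye; 23 nL library compound pin-transferred, kinetic FDSS fluorescence (Ex 480/Em 530) recorded about 180 s for agonist-induced calcium release, before a 10 nM TRH EC20 addition for potentiator mode.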
* = called active by the depositor. This is a sample that favours compounds with a hit; in the whole collection about 4.7% have one here. Rule as the data show it, unless noted: active = activation above about 30%; inactive = the rest.

Results for CCOc1ccc(NS(=O)(=O)c2ccc(C(=O)NCC(c3ccco3)N(C)C)cc2)cc1 (stereo unspecified) ?
D1 PAM: 4; TRHR enhancer: -1; D1 antag: -13; D1 agonist: 70*; TRHR ag: 7

How did CC(C)OC(=O)CSc1ncnc2c1cnn2Cc1ccccc1 do in these assays?
D1 PAM: -9; TRHR enhancer: 10; D1 antag: -11; D1 agonist: 4; TRHR ag: -1

Results for CN1C(=O)C2(c3ccccc31)c1c(oc3ccccc3c1=O)C(=O)N2CCO (stereo unspecified) ?
D1 PAM: -9; TRHR enhancer: 0; D1 antag: -17; D1 agonist: 5; TRHR ag: 0

What do the screens show for `COc1cccc(C2=NN(S(C)(=O)=O)C(c3cn(-c4ccccc4)nc3-c3cccs3)C2)c1` (stereo unspecified)?
D1 PAM: -2; TRHR enhancer: 21; D1 antag: -39*; D1 agonist: 1; TRHR ag: 2

What do the screens show for `CCOC(=O)CSc1nc2sc3c(c2c(=O)n1Cc1ccccc1)CCC(C(C)(C)C)C3` (stereo unspecified)?
D1 PAM: 2; TRHR enhancer: -1; D1 antag: -6; D1 agonist: 0; TRHR ag: 1

What do the screens show for `O=C(Cn1c(=O)n(-c2ccccc2)c(=O)c2c3c(sc21)CCCC3)Nc1cccc(F)c1`?
D1 PAM: 1; TRHR enhancer: 11; D1 antag: 6; D1 agonist: 2; TRHR ag: 1

Results for COc1cc(OC)c(NC(=O)N2CCc3c([nH]c4ccccc34)C2c2ccccc2F)cc1Cl (stereo unspecified) ?
D1 PAM: -1; TRHR enhancer: 5; D1 antag: -7; D1 agonist: 1; TRHR ag: 0

Results for Cc1ccc2c(=O)cc(C(=O)Nc3c(C(=O)c4ccc(F)cc4)oc4ccccc34)oc2c1C ?
D1 PAM: 4; TRHR enhancer: -4; D1 antag: 7; D1 agonist: 0; TRHR ag: 0

Results for CCCCCc1cc(O)c2c(C)cc(=O)oc2c1 ?
D1 PAM: -18; TRHR enhancer: -14; D1 antag: -10; D1 agonist: 108*; TRHR ag: 6

How did COc1cccc(NC(=O)c2oc3ccccc3c2NC(=O)c2ccc3c(c2)OCO3)c1 do in these assays?
D1 PAM: -4; TRHR enhancer: 3; D1 antag: 0; D1 agonist: 6; TRHR ag: 2

How did COc1cc(C(c2nnnn2C2CCCC2)N2CCc3ccccc3C2)ccc1O (stereo unspecified) do in these assays?
D1 PAM: -1; TRHR enhancer: 3; D1 antag: 2; D1 agonist: 0; TRHR ag: 0

How did CCN1C(=O)C(Cc2nc3ccccc3c(=O)n2-c2ccccc2)c2ccccc21 (stereo unspecified) do in these assays?
D1 PAM: -1; TRHR enhancer: 6; D1 antag: -54*; D1 agonist: 2; TRHR ag: 0

What do the screens show for `CCOc1ccc2c(c1)c(=O)c(S(=O)(=O)c1ccc(C)cc1)cn2Cc1ccccc1Cl`?
D1 PAM: -2; TRHR enhancer: -4; D1 antag: -21; D1 agonist: 7; TRHR ag: 2

How did C#CCOCCOCCOCCNc1nc(N2CCN(C(=O)CCCCCCCCCCNC(=O)[C@H](CCCN=C(N)N)n3cc(C[C@@H](C)CC)nn3)CC2)nc(N2CCN(C(=O)CCCCCCCCCCNC(=O)[C@@H]([C@H](C)CC)n3cc(CCCCCN)nn3)CC2)n1 do in these assays?
D1 PAM: 35*; TRHR enhancer: 2; D1 antag: 15; D1 agonist: 6; TRHR ag: 0

What do the screens show for `CCOC(=O)c1nn(-c2ccc(C)cc2)c(=O)c2c(N)scc12`?
D1 PAM: 6; TRHR enhancer: 3; D1 antag: -12; D1 agonist: 0; TRHR ag: 0

How did Cc1c(C)n(C(=O)CN2CCC(C)CC2)c2ccccc12 do in these assays?
D1 PAM: 1; TRHR enhancer: 35*; D1 antag: -1; D1 agonist: 13; TRHR ag: 0

What do the screens show for `CCOC(=O)COc1ccc(S(=O)(=O)c2ccc(OCC(=O)OCC)cc2)cc1`?
D1 PAM: -4; TRHR enhancer: 6; D1 antag: -3; D1 agonist: 22; TRHR ag: 0

Results for Cc1ccc(NC(=O)CCN2C(=O)c3ccccc3Sc3ncccc32)c(Cl)c1 ?
D1 PAM: -6; TRHR enhancer: 8; D1 antag: -8; D1 agonist: 14; TRHR ag: 0

How did Clc1ccccc1CNCCCSc1nnnn1-c1ccccc1 do in these assays?
D1 PAM: -1; TRHR enhancer: -1; D1 antag: 1; D1 agonist: 31*; TRHR ag: 0

How did Cn1c(SCc2cccc3ccccc23)nnc1-c1ccco1 do in these assays?
D1 PAM: -4; TRHR enhancer: -4; D1 antag: -7; D1 agonist: 1; TRHR ag: -1

What do the screens show for `CCc1ccc(CN2CCC(n3nccc3NC(=O)c3ccccc3C)CC2)cc1`?
D1 PAM: -4; TRHR enhancer: 8; D1 antag: -6; D1 agonist: 15; TRHR ag: 2

What do the screens show for `O=C(Nc1ccc(N2CCCCC2)c(Cl)c1)c1ncn[nH]1`?
D1 PAM: 1; TRHR enhancer: 12; D1 antag: 1; D1 agonist: 39*; TRHR ag: 0

Results for CC(C)(C)NC(=O)C(c1ccncc1)N(Cc1cccs1)C(=O)Cn1nnc(-c2ccc(F)cc2)n1 (stereo unspecified) ?
D1 PAM: -2; TRHR enhancer: -3; D1 antag: -33*; D1 agonist: 0; TRHR ag: 1

How did O=C(CN1C(=O)C2CCCCN2c2ccc(C(=O)N3CCCC3)cc21)NCc1cccc(F)c1 (stereo unspecified) do in these assays?
D1 PAM: 4; TRHR enhancer: -2; D1 antag: 7; D1 agonist: -2; TRHR ag: 0

What do the screens show for `CC1(C(=O)NC(=S)NNC(=O)c2ccncc2)CCCCC1`?
D1 PAM: -2; TRHR enhancer: -2; D1 antag: -18; D1 agonist: 43*; TRHR ag: 12

How did CCOC(=O)c1ccc(NC(=S)NNC(C)(C)C)cc1 do in these assays?
D1 PAM: -2; TRHR enhancer: 10; D1 antag: -36*; D1 agonist: 2; TRHR ag: 0

How did CSC1=NC2(CC(c3ccccc3)Oc3cc(O)ccc32)CC(C)(C)N1 (stereo unspecified) do in these assays?
D1 PAM: 8; TRHR enhancer: 3; D1 antag: 30; D1 agonist: 167*; TRHR ag: 0

What do the screens show for `COc1ccc(NS(=O)(=O)/C=C/c2ccccc2)cc1`?
D1 PAM: 4; TRHR enhancer: 6; D1 antag: -11; D1 agonist: 4; TRHR ag: 0

What do the screens show for `CC(=O)Nc1ccc(Nc2nc3ccc(C)cc3n3nnnc23)cc1`?
D1 PAM: -1; TRHR enhancer: 7; D1 antag: 1; D1 agonist: -1; TRHR ag: 0
